This passage reports growth results from PubChem BioAssay (NCI).

The panel holds about 83,000 compounds, 20% with a hit somewhere; the sample as a whole holds those more often.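 Step 1: grow cells in 96-well plates. Step 2: add test compound at a single concentration. Step 3: incubate 48 h. Step 4: record percent growth.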 Values without a mark were called inactive. Active and inactive are the calls of the source.

In this assay the test system is HOP-62 NSCLC. The assay can be described thus: NCI-60 one-dose screen, 48 h (100 = growth as untreated, 0 = no growth, -100 = all killed). The settings on record: 10 µM unless noted. As to the method: Growth inhibition of the HOP-62 human Non-Small Cell Lung tumor cell line is measured as a screen for anti-cancer activity. Cells are grown in 96 well plates and exposed to the test compound for 48 hours. Compounds are tested at a single concentration, which is 10^-5 M for most compounds. The reported endpoint is percent growth (GI% or GIPRCNT), where numbers from 0 - 100% represent growth inhibition, and numbers from -100% - 0 represent cell death. For example, a value of 40 represents 60% growth inhibition. A value of 0 means no net growth occurred over the course of the experiment. A value of -40 indicates 40% of cells at the beginning of the experiment died by the end of the experiment. A value of -100 means all cells are dead at the end of the experiment.
NCI-60 Human Tumor Cell Lines Screen was performed using the standard one-dose NCI protocol, which is described in more detail at https://dtp.cancer.gov/discovery_development/nci-60/default.htm.
Compounds with GIPRCNT values below 10 were considered active. Activity score was based on GIPRCNT using the following formula: […]
Score is 0 for GIPRCNT values of 100 or above, 50 for GIPRCNT values of 0, and 100 for GIPRCNT values of -100.
As for `CN(C)CCCNC(=O)C(c1ccccc1)c1ccccc1`, the growth was 103%.

As to `O=C(O)c1cn(C2CC2)c2cc(N3CCN(S(=O)(=O)c4ccc(Cl)c(Cl)c4)CC3)c(F)cc2c1=O`, the growth was 15.2%. `CN(C)C1CCC(NC2=CC(=O)C=CC2=O)CC1` (stereo not given): the growth is 116%.

On to `CC(Br)C(O)c1cc2c(cc1Br)OCO2` (stereo not given), for which the growth was 102%. For `O=C(CNC(=O)c1cccc2ccccc12)Nc1ccccc1Oc1ccccc1`, the growth is 24.6%. On to `CCCCCCCCCCCCNC(=S)N/N=C/c1ccc(Cl)c(Cl)c1`, for which the growth is 105%. Take `O=S(=O)(NCCNc1nccc(-c2c(-c3ccccc3)nc3sccn23)n1)c1ccc(O)cc1`: the growth was 58.9%. Take `Cc1ccccc1C(=O)c1ccccc1C(=O)O`: the growth is 106%. With `Cc1cc(Nc2nc(C(=O)Nc3ccccc3)nc3ccccc23)n[nH]1`, the growth is 60%.

Turning to `CCOC(=O)/C=C\C(=O)NC(N)=O`, the growth was 87.8%.

Consider `Nc1nc(N)c2nc(CNc3ccc(C(=O)CC(CCC(=O)O)C(=O)O)cc3)cnc2n1` (stereo not given), for which the growth was 39.8%. Turning to `CC/C=C\C/C=C\C[C@H]1C/C=C2/C(=O)C=C[C@H]2C/C=C\CCC(=O)O1`, the growth was -23.6% (active). With `COc1cc(OC)c(C(=O)/C=C/c2ccc(C(F)(F)F)cc2)c(OC)c1`, the growth was 55.1%. Turning to `C=C1C(=O)O[C@H]2[C@H]1CC/C(COC(=O)NCCc1ccc(Br)cc1)=C\CC[C@@]1(C)O[C@@H]21`, the growth is 54.6%. As to `CC(C(=O)n1cc(-c2ccccc2)c(-c2ccccc2)c1)c1ccccc1` (stereo not given), the growth is 95.4%. Consider `COC1=CC(c2ccc[nH]2)=N/C1=C\c1[nH]c(C)c(C(=O)CCCCC(=O)Oc2ccc3c(c2)CCC2C3CC[C@]3(C)[C@@H](O)CC[C@@H]23)c1C` (stereo not given in full), for which the growth is 68.4%.

`Cc1nc2scc(-c3ccccc3)n2c(=O)c1CCO`: the growth was 92.5%. In the case of `COc1ccc2c(c1)C(=O)/C(=C/c1ccc(O)cc1)O2`, the growth was 90.8%. In the case of `C#CCC1(c2ccc(F)c(F)c2)NS(=O)(=O)c2ccccc21` (stereo not given), the growth was 86.2%. Consider `O=C(CC(O)c1ccncc1)c1ccccc1` (stereo not given), for which the growth was 22.9%. On to `CC(C)(C)OC(=O)N[C@@H](Cc1ccccc1)C(=O)N(Cc1ccccc1)C1(C(=O)NCc2ccccc2)CCN(Cc2ccccc2)CC1`, for which the growth is 56.2%. With `CCCCCCC[C@@H](O)CC(=O)N[C@H](CCCCN)C(=O)N[C@H](Cc1c[nH]c2ccccc12)C(=O)NC(CCCCN)C(=O)N[C@H](CC(C)C)C(=O)N[C@H](Cc1ccccc1)C(=O)N[C@H](CCCCN)C(=O)N[C@H](CCCCN)C(=O)N[C@H](CC(C)C)C(=O)N1CCCC1C(=O)N[C@H](CCCCN)C(=O)N[C@H](Cc1ccccc1)C(=O)N[C@H](CC(C)C)C(=O)N[C@H](Cc1c[nH]cn1)C(=O)N[C@H](CC(C)C)C(=O)N[C@H](C)C(=O)N[C@H](CCCCN)C(=O)N[C@H](CCCCN)C(=O)N[C@H](Cc1ccccc1)C(=O)O` (stereo not given in full), the growth is -59% (active). Then `Cn1c(C(N)=O)cc2c1-c1nc(NC3CCCCC3)ncc1CCC2`, with 90%; and `Cc1cc(C)c2c(=O)[nH]c(SCC(=O)Nc3cccc(S(=O)(=O)N(C)C)c3)nc2n1`, with 97.8%. For the molecule `COc1cc(Br)c(OC)cc1Br`, the growth was 93.5%. For `CCC(C)NCC(=O)O` (stereo not given), the growth is 98.2%. Then `COC(=O)[C@H]1[C@H](OC)[C@@H](OC(=O)/C=C/c2ccncc2)CC2CN3CCc4c([nH]c5cc(OC)ccc45)[C@@H]3C[C@@H]21` (stereo not given in full), with 78.5%; and `NC(=O)NNC(=O)c1ccccc1`, with 107%. With `N#Cc1ncc(-c2ccc(F)c(F)c2F)c(NC2CCCCCC2)n1`, the growth was 82.3%. The same measure for `CN(C)C/C=C/C(=O)Nc1cc2c(Nc3ccc(F)c(Cl)c3F)ncnc2cc1OCCOC(F)F`: 20.6%; for `CCSc1nnc(NC(=O)Cc2ccc(Cl)cc2)s1`: 102%. Then `C/C1=C\CCC2(C)OC2CC2CCC(C)(O)C(CC1)C2(C)C` (stereo not given), with 101%.

Regarding `CCCCCCCCCCC/C=C\C[C@H](O)C/C=C1/C(=O)C=C[C@@H]1C/C=C\CCCC(=O)OC`, the growth was -16.1% (active).

Turning to `NC(=O)c1c(NC(=O)c2ccc(OCC3CCCO3)cc2)sc2c1CCCC2` (stereo not given), the growth is 108%.

`COc1cc(CNC(=O)CCSc2nc3ccccc3c(=O)n2Cc2cc(OC)c(OC)c(OC)c2)cc(OC)c1OC`: the growth was 29.3%.

As to `Cc1ccc2c(c1)ncn2-c1ncnc2c1CC(C)c1ccccc1N2C` (stereo not given), the growth is 33.9%. Then `COC(=O)c1ccc(C)cc1`, with 107%; and `COc1ccc(NC(=O)/N=c2\oc3c(OC)cccc3cc2-c2cc3ccccc3[nH]2)cc1`, with 22.6%.

On to `Cc1ccc2c(c1)C(C)Cc1c(ncnc1-n1cnc3ccccc31)N2C` (stereo not given), for which the growth is 38.1%. The same measure for `CC(C)CCC[C@@H](C)[C@H]1CC[C@H]2[C@@H]3CC[C@H]4C/C(=N/O)CC[C@]4(C)[C@H]3CC[C@]12C`: 92.8%.
